Experiment [1] can be described thus: NCI Yeast Anticancer Drug Screen. Data for the rad50 strain (AID 155).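 Also: 0% = growth of vehicle-only cultures of the same strain.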 The note with it: S. cerevisiae rad50 strain growth inhibition; at 50.0 µM; hits give high values. In a few lines:
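Genetically altered yeast (DNA repair pathway); compound treatment; growth inhibition vs vehicle ctrl.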

Experiment [2] is described as follows: NCI Yeast Anticancer Drug Screen. Data for the mec2-1 strain (AID 157). The conditions noted are these: S. cerevisiae mec2-1 strain, at 50.0 µM, hits give high values. In a few lines: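 Readout is yeast growth inhibition, normalised to vehicle-treated controls, in the mec2-1 strain exposed to compound.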
Experiment [3] is described as follows: NCI Yeast Anticancer Drug Screen. Data for the cln2 rad14 strain (AID 165).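 Also: 0% = growth equal to vehicle treated cultures.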 The conditions noted are these: S. cerevisiae cln2 rad14 strain, at 50.0 µM, hits give high values. In a few lines: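 Relative to vehicle controls, growth inhibition of compound-treated cln2 rad14 yeast was recorded.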
Experiment [4] is described as follows: NCI Yeast Anticancer Drug Screen. Data for the bub3 strain (AID 167). The note with it: S. cerevisiae bub3 mutant strain, at 50.0 µM, hits give high values. In a few lines:
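Yeast carrying a defined mutation is treated with each compound, and growth is compared with that of vehicle-exposed cells to give inhibition.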

Experiment [5] can be described thus: NCI Yeast Anticancer Drug Screen. Data for the mlh1 rad18 strain (AID 175). The note with it: S. cerevisiae mlh1 rad18 strain growth inhibition; at 50.0 µM; hits give high values. A digest of the protocol: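 Test agents were incubated with a yeast strain of defined genotype (DNA damage repair defect). Inhibition of growth was derived by comparison with vehicle-exposed cultures.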

The nature of experiment [6]: NCI Yeast Anticancer Drug Screen. Data for the sgs1 mgt1 strain (AID 161).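 Also: 0% = growth of cultures given vehicle only.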 The conditions noted are these: S. cerevisiae sgs1 mgt1 strain, at 50.0 µM, hits give high values. In a few lines: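 Compounds are added to genetically altered yeast, and growth is compared with cultures given vehicle alone to give percent inhibition.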

This is part of a sample that, as a whole, favours compounds with a hit. Of some 79,000 tested, about 15% had one in any assay. A number with no mark means an inactive call. Activity calls are given as the source filed them. Rule as the data show it: active = growth inhibition above about 70%; inactive = the rest.

Regarding `N#CSC1C=CS(=O)(=O)C1` (stereo not given), the growth inhibition in experiment [1] is 44.6%; in experiment [2] it was 4.05%; in experiment [3], -44.1%; in experiment [4] it was 3.55%; in experiment [5], 58.8%.
The corresponding values for `COC(=O)Nc1nc2ccc(SC)cc2c(=O)[nH]1` are -9.55%, -5.55%, 6.45%, -17.8% and -29.6%.
The corresponding values for `COc1cc(C(C#N)NNc2nc(C)cc(=O)[nH]2)cc(OC)c1OC` (stereo not given) are -25.6%, -2.75%, -5.35%, -23.9% and -12.9%.
In the same order, the values of `CCC1(O)CC2CN(CCc3c([nH]c4ccccc34)C(C(=O)OC)(c3cc4c(cc3OC)N(C)C3C(O)(C(=O)NCCSSCCNC(=O)C5(O)C(O)C6(CC)C=CCN7CCC8(c9cc(C%10(C(=O)OC)CC%11CN(CCc%12c%10[nH]c%10ccccc%12%10)CC(O)(CC)C%11)c(OC)cc9N(C)C58)C76)C(O)C5(CC)C=CCN6CCC43C65)C2)C1` (stereo not given) are 23.4%, 11.4%, 42.8%, 40.1% and 37.6%.
`CCN(CC)Cc1cc(Nc2c3ccc([N+](=O)[O-])cc3nc3ccc(OC)cc23)ccc1O`: the growth inhibition in experiment [1] is 83.3% (active); in experiment [2], 60.4%; in experiment [3] it was 54.5%; in experiment [4] it was 53.9%; in experiment [5] it was 65.3%.
The corresponding values for `c1ccc2n[nH]nc2c1` are 19.1%, -10.9%, 2.2%, -4.8% and 16.9%.
In the same order, the values of `CCSc1cccc(C(=O)O)c1` are -23.1%, -2.9%, -27.8%, -22.9% and -7.8%.
In the same order, the values of `Nc1ncc(Cl)c(NCC2(CO)CC(CCc3ccccc3)C2)n1` (stereo not given) are -4.7%, -19.1%, -1.15%, -37% and 2.35%.
Take `COc1cccc(/C=C\C(=O)c2ccccc(=O)c2O)c1OC`: the growth inhibition is 34.5% in experiment [1]; 23.4% in experiment [2]; -5.4% in experiment [3]; 40.5% in experiment [4]; 40.9% in experiment [5].
The corresponding values for `Nc1ccccc1OCOCOc1ccccc1N` are -11.7%, -17.8%, -11.4%, -6.3% and -10.3%.
In the same order, the values of `CON(C)c1nc(N)c(C#N)c(C#N)c1C#N` are 4.35%, -23.7%, 13.4%, 15% and 7.45%.
In the same order, the values of `CC(=O)Oc1cc(C(F)(F)F)ccc1C(=O)OC1(C)OC(=O)c2ccc(C(F)(F)F)cc2O1` (stereo not given) are -34.1%, -12.9%, -2.85%, -13.9% and -16.9%.
With `O=C(Nc1ccc(Cl)c(C(F)(F)F)c1)C(=O)c1c(O)c2ccccc2oc1=O`, the growth inhibition in experiment [1] is 9.85%; in experiment [2], 4.7%; in experiment [3], -38.5%; in experiment [4], -19.1%; in experiment [5], 5.3%.
Consider `CNC(=O)c1ccccc1N=NN(C)C`, for which the growth inhibition in experiment [1] was -0.65%; in experiment [2], 19.4%; in experiment [3], 13.7%; in experiment [4], 15.7%; in experiment [5] it was 40.5%.
On to `COc1ccc(CSC(=S)Nc2ccc(F)c(C)c2)cc1`, for which the growth inhibition in experiment [1] is 20.8%; in experiment [2] it was 14.4%; in experiment [6] it was 17.1%; in experiment [3] it was 28.1%; in experiment [5], 10.6%.
Turning to `COC(=O)C1CCc2c(ccc3cc(OC)ccc23)C1(C)C(=O)OC` (stereo not given), the growth inhibition is -14.5% in experiment [1]; -7.65% in experiment [2]; -40.1% in experiment [3]; -2.2% in experiment [4]; -10.2% in experiment [5].
With `C/C=C/CNc1ccc(C)cc1`, the growth inhibition in experiment [1] is 30.5%; in experiment [2], 20.9%; in experiment [3], 28.4%; in experiment [4], 2.2%; in experiment [5] it was 22.8%.
The corresponding values for `C#CCN(CCCC)CCCC` are -14.2%, -21.1%, -33.4%, -39.9% and -10.3%.
The corresponding values for `COC(=O)c1cc2/c(=N/O)c3ccccc3sc2o1` are -0.45%, -23.1%, 0.75%, -16.4% and -28.8%.
For the compound `COc1ccc(C2C(Cl)C(=O)N2NC(=O)c2ccc(NC(C)=O)cc2)cc1` (stereo not given), the growth inhibition in experiment [1] is -47.9%; in experiment [2], -20.8%; in experiment [3] it was -9.35%; in experiment [4] it was -50%; in experiment [5], -54%.
In the same order, the values of `O=C(O)C1CCCCN1O` (stereo not given) are -7.85%, -2.15%, 5.75%, 10.9% and -6.15%.
The corresponding values for `O=C(N/N=C\c1ccccn1)Nc1ccc(N=Nc2ccccc2)cc1` are 6.55%, -9.85%, -3.9%, 5.75% and 4.9%.
The corresponding values for `Cc1ccc(Nc2nc(=O)[nH]c(=O)[nH]2)cc1N` are -11.7%, 1.65%, 11.7%, 27.1% and -54.5%.
Turning to `c1ccc2c(c1)ncc1cc3c(cc12)[nH]c1ccccc13`, the growth inhibition in experiment [1] is 40.9%; in experiment [2], 7.5%; in experiment [3] it was -11.1%; in experiment [4], -10.4%; in experiment [5], 26.6%.
In the same order, the values of `O=C1c2ccccc2C(=O)N1c1cccc([N+](=O)[O-])c1` are 0.5%, 15.9%, -44.6%, 26.4% and 7.05%.
In the same order, the values of `CCOc1ccc(C2OCC(C)O2)cc1OC` (stereo not given) are 13.2%, 13.6%, 10.3%, -0.5% and 11.7%.
The corresponding values for `CNC(=O)N(CC1CCCCC1)c1nc2c(=O)n(C)c(=O)[nH]c2s1` are -4.75%, -5.9%, -22.7%, -4.25% and -3.6%.
`OC(c1cc(C2CCCCC2)nc2ccccc12)C1CCCCN1` (stereo not given): the growth inhibition in experiment [1] is -13.1%; in experiment [2], -0.85%; in experiment [3] it was 2.6%; in experiment [4], -5.7%; in experiment [5], -12.7%.
The corresponding values for `COC(Cc1cc(C(O)(c2ccc(C(C)(C)C)cc2)c2cc(CC(OC)(c3cc(C(OC)(c4ccc(C(C)(C)C)cc4)c4ccc(C(C)(C)C)cc4)c(C)cc3C)c3cc(C(OC)(c4ccc(C(C)(C)C)cc4)c4ccc(C(C)(C)C)cc4)c(C)cc3C)c(C)cc2C)c(C)cc1C)(c1cc(C(OC)(c2ccc(C(C)(C)C)cc2)c2ccc(C(C)(C)C)cc2)c(C)cc1C)c1cc(C(OC)(c2ccc(C(C)(C)C)cc2)c2ccc(C(C)(C)C)cc2)c(C)cc1C` are -2.75%, -1.25%, -30.6%, 5.55% and 23.6%.
In the same order, the values of `COC(=O)C(NC(=O)C(CC(=O)OC(C)(C)C)NC(=O)OC(C)(C)C)C(O)c1ccccc1` (stereo not given) are -35.6%, -23.9%, -0.75%, -27.6% and -0.85%.
As for `O=C(COc1ccc(Cl)cc1)Nc1ccc(S(=O)(=O)O)c2ccccc12`, the growth inhibition is 9% in experiment [1]; 0.6% in experiment [2]; -5% in experiment [3]; 1.65% in experiment [4]; 13.4% in experiment [5].
In the same order, the values of `O=C(O)C/C=C/CC(=O)O` are -2.25%, -13.5%, 4.45%, 15.4% and -3.15%.
The corresponding values for `c1ccc2c(c1)CCC(C1=NC3CCCCC3N1)=N2` (stereo not given) are -1.25%, 3.7%, -47.3%, 6.3% and 1.85%.
For `CC1(C)OC2C(=O)O[C@H](CO)C2O1` (stereo not given in full), the growth inhibition is -2.7% in experiment [1]; 9.5% in experiment [2]; 24.6% in experiment [3]; 7.3% in experiment [4]; 16.4% in experiment [5].
The corresponding values for `O=C1OC(=O)C2C1C1c3ccccc3C2(O)c2ccccc21` (stereo not given) are -1.8%, -17.9%, 2.95%, 6.1% and -0.6%.
In the same order, the values of `CN1CC2=C(NC(=S)NC2c2ccccc2)/C(=C/c2ccccc2)C1` (stereo not given) are -14.5%, -8.75%, 6.8%, 22.4% and -13.2%.
In the same order, the values of `N#Cc1c2nc3ccccc3nc2n2ccccc12` are 0.7%, 19.4%, 1.25%, 1.15% and 53.8%.
As to `COc1ccccc1C=NC12CC3CC(CC(C3)C1)C2`, the growth inhibition in experiment [1] was -29.2%; in experiment [2] it was -12.6%; in experiment [3], 1.9%; in experiment [4] it was -4.2%; in experiment [5], -16.6%.
The corresponding values for `CN(C1CCCCC1)S(=O)(=O)c1ccc(N)cc1` are 7.65%, -3.35%, 11.4%, 5.25% and 24.5%.
The corresponding values for `O=C(COc1ccc(Cl)c(Cl)c1)NCc1cccc(Cl)c1` are 6.1%, -8.65%, -2.85%, 36.4% and 30.9%.

For the origin of these results see PubChem BioAssay (NCI).
